JMJD2A Tudor inh: inhibitors of human JMJD2A Tudor domain; O75164; 390,000 tested, 4.4% active; AlphaScreen JMJD2A-Tudor / H3K4me3 peptide binding; Potency, µM (series often up to 114 µM), for inactives: at the highest dose activity change, negative = inhibition, actives largely listed as inhibitors; also: % is scaled to controls: 0 for no effect and ±100 for the full control effect; nearly all actives have a fitted effect of over 50% in size
BAZ2B block: inhibitors of human BAZ2B bromodomain; Potency, µM (doses to about 114 µM), for inactives: at the highest dose activity change, negative = inhibition, hits mostly inhibitors; 360,000 tested, 4.4% active; AlphaScreen BAZ2B-H3K14Ac peptide displacement; also: % is scaled to controls: 0 for no effect and ±100 for the full control effect; nearly all actives have a fitted effect of over 60% in size
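Inhibition is scored as reduced AlphaScreen emission. The BAZ2B/b-H3(5-23)K14Ac complex (50 nM each) in PBS pH 7.4, 0.01% Tween-20 meets compound (up to 110 uM) for 30 min at RT before bead addition.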
VDR inh: blocks the human vitamin D receptor | P11473 | VDR-SRC2-3 peptide fluorescence polarization, 2 h | Potency, µM, for the others: max response, negative = inhibition, hits mostly inhibitors | 400,000 tested, 0.93% active; also: % is scaled to controls: 0 for no effect and ±100 for the full control effect
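The screen uses fluorescence polarization to detect compounds that interfere with recruitment of the SRC2-3 coactivator peptide to VDR; plates are read after 2 h at room temperature.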
G9a inh: blocks human histone lysine methyltransferase G9a; Q96KQ7; G9a H3K9 monomethylation, AlphaScreen, 2 h; Potency, µM (highest dose often 102 µM), for inactives: at the top dose activity, negative = inhibition, usual class: inhibitors; 350,000 tested, 8.8% active; also: % is scaled to controls: 0 for no effect and ±100 for the full control effect; nearly all actives have a fitted effect of over 75% in size
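Chemiluminescent proximity detection of H3K9 monomethylation, read after 10 min bead incubation in the dark. Reaction: 20 nM G9a, 500 nM biotin-H3K9 peptide, 20 uM SAM cofactor, 2 h, room temperature, following 15 min enzyme-compound preincubation.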
PLK1 PBD inh: PLK1 (human) polo-box domain binding inhibition | P53350 | AID 720504 | 360,000 tested, 2.8% active | Plk1 PBD binding of FITC phosphopeptide, fluorescence polarization | Potency, µM, for inactives: max response, negative = inhibition, hits mostly inhibitors; also: series mostly up to about 57 µM; % is scaled to controls: 0 for no effect and ±100 for the full control effect; nearly all actives have a fitted effect of over 65% in size
HP1b binding inh: blocks HP1-beta chromodomain binding to methylated histone tails; P83916; AlphaScreen HP1-beta / biotin-H3K9me3 peptide binding; Potency, µM (top dose mostly 114 µM), for the others: at the top dose activity change, negative = inhibition, most hits filed as inhibitors; 390,000 tested, 0.56% active; AID 540317; also: nearly all actives have a fitted effect of over 70% in size
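AlphaScreen: HP1-beta (50 nM) preformed 30 min with biotin-H3(1-18)K9me3 peptide (50 nM) in PBS pH 7.4, 0.01% Tween-20. Compound added for 30 min at RT, then streptavidin donor/nickel chelate acceptor beads (10 ug/mL) for 30 min.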
The depositor's hits bear a star; ? = inconclusive; / = no result shown; ! = not active in a repeat; [ ] = remark or other dose. Sampled rows, rich in hits. Any-hit rate of the full collection: about 11%. Calls follow the shape of the dose curve; as a rule, active = well fitted curve in the direction sought with a large enough effect; inconclusive = small, poorly fitted or top-dose-only effect, or another doubt; inactive = no such curve, though single readings can be large; an effect the other way counts as inactive or inconclusive. Potency is read from the fitted curve at half-maximal effect.

SMILES	JMJD2A Tudor inh	BAZ2B block	VDR inh	G9a inh	PLK1 PBD inh	HP1b binding inh
CCN1/C(=C2/SC(=S)N(C)C2=O)C=Cc2cc(C)ccc21	-23%	/	31%	/	-20%	8%
Cc1ccc(NC(=O)CSc2nnc(C)n2C2CC2)cc1S(=O)(=O)N1CCOCC1	2%	7%	3%	16%[12.7 µM]	5%	40%
O=c1[nH]c2ccc(Br)cc2c(-c2ccccc2)c1N1CCOCC1	-10%	-2%	-1%	-44%[59 µM]	-14%	39%
CC(=O)N1N=C(c2ccc(C)o2)CC1c1cccc(F)c1 (stereo not drawn)	-25%	-15%	5%	/	-19%	?
Cc1nc2sc(C(=O)Nc3ccccc3)c(N)c2c(C)c1[N+](=O)[O-]	?	/	-20%	-44%	27µM*	?
COC(=O)c1ccccc1NC(=S)NC(=O)C1CC1	-12%	?	2%	50µM*	-17%	25%
O=C(O)c1ccc2c(=O)[nH]c(CN3CCOCC3)nc2c1	35µM*	?	-10%	?	-4%	14%
Cc1cccc(NC(=S)NNC(=O)c2nn(C)cc2Cl)c1	-29%	3%[57.1 µM]	-8%	35µM*	-13%	20%
CCCCCn1c(CN2CC(C)OC(C)C2)nc2c1c(=O)n(C)c(=O)n2C (stereo not drawn)	2%	7%	12%	40µM*	-2%	35%
COCCn1c(=O)[nH]c2cc(C(=O)N3CCN(c4cccc(C)c4C)CC3)ccc2c1=O	-2%	-3%	7%	2%	0%	27%
CCCOc1ccc2nc(C)c(CCC)c(SC(=N)N)c2c1	?	?	-2%	40µM*	0%	29%
C/C(=N\Nc1ccc(F)cc1F)c1cccs1	/	28%	/	25µM*	/	/
CN(C)c1ccc(C=NN2C(=O)CSC2=S)c(Cl)c1	/	/	/	/	1%	/
COc1ccc(N(Cc2cccs2)C(=O)c2ccco2)cc1	0%	-10%	7%	3%[59 µM]	/	38%
Cc1csc(NC(=O)CSc2nc3ccccc3c3c2CCCC3)n1	-31%	-11%	-4%	28µM*	0%	-9%
COCCNCCCCOc1ccc(Br)cc1C	1.1µM*	50µM*	-16%	5.6µM*	-17%	?
COc1ccc(CC(=O)NNc2ncnc3c2cnn3C)cc1	-22%	79µM*	-16%	25µM*	-9%	26%
O=C(Nc1ccccc1)c1ccc(-c2ccc([N+](=O)[O-])cc2)o1	?	-11%	?	35µM*	-23%	?
Cc1c(C(=O)Nc2ccc(-n3c(C)nc4ccccc4c3=O)cc2)cccc1[N+](=O)[O-]	-15%	-7%	17%	-12%[59 µM]	/	12%
O=C1C(=O)c2ccccc2C(O)=C1c1cccc([N+](=O)[O-])c1	-28%	?	-16%	56µM*	27µM*	?
CCC1(c2ccccc2)NC(=S)N(c2ccc(C)cc2)N1 (stereo not drawn)	-35%	-37%	?	?	-16%	37%
N#Cc1sc2nc(-c3ccccc3)cc(-c3ccco3)c2c1N	56µM*	?	?	8.9µM*	?	-19%
CCCCn1c(N)c(N(CCOC)C(=O)c2cc(-c3ccccc3Cl)nc3ccccc23)c(=O)[nH]c1=O	-8%	30%	-13%	-26%	-2%	12%
Cc1cc(Br)ccc1SCC(=O)OCC(=O)Nc1ccccc1C#N	-5%[57.1 µM]	-3%	-6%	?	-27%	66%
O=C1c2ccccc2C(=O)c2cc(N3CCCCC3)ccc21	13µM*	/	2%	/	1%	?
SMILES	JMJD2A Tudor inh	BAZ2B block	VDR inh	G9a inh	PLK1 PBD inh	HP1b binding inh
Cc1nc(C)c(C(=O)C2=C(O)C(=O)N(CCN3CCOCC3)C2c2cccs2)s1 (stereo not drawn)	?	-32%	22%	?	-7%	35%
COc1cc(/C=N/NC(=S)Nc2cccc(S(=O)(=O)N(C)C)c2)cc(OC)c1O	-17%	-32%	-3%	3%[59 µM]	2%	24%
CN(C(=O)COC(=O)C1c2ccccc2Oc2ccccc21)C1CCS(=O)(=O)C1 (stereo not drawn)	-23%[11.4 µM]	/	2%	-7%[59 µM]	-10%	40%
Cc1cc(-c2cccs2)c(C#N)c(=S)[nH]1	7.9µM*	-20%	-13%	1.6µM*	?	20%
COc1ccc(C)c2sc(N3CCN(C(=O)c4ccco4)CC3)nc12	-23%	?	4%	9%[59 µM]	/	7%
Cc1onc(-c2ccccc2Cl)c1C(=O)Oc1cc(F)cc(F)c1	59%	121%	-6%	46%[59 µM]	/	72%
Cc1cccc(CNC(=O)Cn2nc(C)c3nn(-c4ccc(Cl)cc4)c(C)c3c2=O)c1	-2%	1%	0%	2%[59 µM]	/	28%[57 µM]
COc1ccc(N2CCN(C(=O)NC(=O)c3ccc(Cl)cc3)CC2)cc1	-16%	-21%	1%	?	-5%	19%
Cc1ccccc1NC(=O)C(=Cc1ccc(C(=O)O)cc1)C(=O)Nc1ccccc1C	-6%	-17%	-19%	?	-6%	23%
CCNc1oc(-c2ccccc2F)nc1S(=O)(=O)c1ccccc1	-9%	-21%	-21%	45µM*	-15%	16%
O=S1(=O)Nc2c(cc(Cl)c3ccc(Cl)nc23)-c2ccccc21	40µM*	/	-4%	/	/	?
COCCCNC(=S)NNC(=S)Nc1ccccc1	1.6µM*	-4%	?	/	-11%	-18%
COc1ccc(Cl)cc1NC(=O)NN1CCN(C)CC1	3%	50µM*	-10%	50µM*	2%	36%
COc1cccc(NC(=O)CN(C)C(=O)c2ccc(-c3cccc(C(F)(F)F)c3)o2)c1	-15%	-6%	4%	-24%	1%	39%
Cc1ccc(-n2ncc(C(=O)NCc3ccccc3C)c2-n2cccc2)cc1	-11%	-13%	8%	-14%[59 µM]	/	23%
COC(=O)c1ccc(C)c(NC(=O)CN(c2ccccc2)S(=O)(=O)N(C)C)c1	-14%[11.4 µM]	-13%	-19%	6%	21µM*	-1%
Cc1ccc(N(Cc2cc3cccc(C)c3[nH]c2=O)S(=O)(=O)c2ccccc2)c(C)c1	?	?	?	?	15µM*	-13%
Cc1[nH]c2ccccc2c1C(=O)C(=O)N1CCN(c2cccc(Cl)c2)CC1	?	-37%	19%	?	-3%	1%[57 µM]
COCCn1c(SCc2ccccc2F)nc2c([nH]c3ccccc32)c1=O	4%	1%	1%	7%[59 µM]	/	32%[57 µM]
COc1ccccc1NS(=O)(=O)c1ccc(-c2cnc(C3CC3)o2)cc1	-11%	?	-13%	/	7%	16%
CCCCc1nc2sc3c(=O)[nH]c(=S)[nH]c3c2c2c1CCC2	20µM*	/	13%	/	-19%	39%
O=S(=O)(c1cccs1)N1CN(Cc2ccco2)c2nc3ccccc3nc21	?	?	6%	40µM*	-4%	-7%
CC(C)Oc1ccc(C(=O)NC(=S)Nc2ccc(Cl)c(C(=O)O)c2)cc1	-4%	-33%	15%	/	-13%	-4%
CN1CC[n+]2cnc3ccccc3c21	-5%	-14%	-25%	2.5µM*	0%	16%

From PubChem BioAssay
